# Most compounds without a hit are left out; they make up all but 0.52% or so of the library.
# USP2a block: inhibitors of human ubiquitin-specific protease USP2a | USP2 core, Ub-CHOP2 coupled fluorogenic reporter, 485/531 | Potency, µM (doses to about 38.3 µM), inactives show at the top dose activity change, negative = inhibition, hits mostly inhibitors | hit rate 0.01% among 330,000 | AID 463254;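 further: plate controls were DMSO wells for no effect and full inhibition by NEM control for full effect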
#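 USP2 core (10nM final) preincubated 30min RT with compound in 20mM Tris-HCl pH 8.0, 2mM CaCl2, 2mM beta-mercaptoethanol, 0.05% CHAPS; 25nM Ub-CHOP2 plus 25nM reporter substrate added, fluorescence (Ex485/Em531) read after 60min.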
# Tb PGK inh: T. brucei PGK inhibition. P07378. PGK/GAPDH coupled, Kinase-Glo luminescence, 60 min. hit rate 0.043% among 380,000. AID 602233. Potency, µM (doses to about 57.5 µM), for inactives: at the highest dose activity change, negative = inhibition, actives largely listed as inhibitors; further: nearly all actives have a fitted effect of over 60% in size
# Target sequence (P07378 whole entry, looked up): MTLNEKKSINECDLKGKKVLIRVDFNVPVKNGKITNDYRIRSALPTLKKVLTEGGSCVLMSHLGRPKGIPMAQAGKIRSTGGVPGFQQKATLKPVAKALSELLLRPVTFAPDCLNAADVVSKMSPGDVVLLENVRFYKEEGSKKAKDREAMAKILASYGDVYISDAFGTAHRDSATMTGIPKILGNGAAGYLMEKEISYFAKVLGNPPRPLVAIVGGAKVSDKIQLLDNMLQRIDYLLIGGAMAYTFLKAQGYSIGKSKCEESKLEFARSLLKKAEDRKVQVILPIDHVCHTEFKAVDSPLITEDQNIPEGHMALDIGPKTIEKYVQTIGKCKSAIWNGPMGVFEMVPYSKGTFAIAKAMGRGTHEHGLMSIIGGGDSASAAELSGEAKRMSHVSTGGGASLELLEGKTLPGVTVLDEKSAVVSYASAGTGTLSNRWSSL
#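 Recombinant glycosomal PGK reaction used 1,3-bisphosphoglycerate generated in-well by GAPDH (100nM final) in 100mM TEA pH 7.6, 5mM MgCl2, 0.01% Tween-20. After 60 minutes at room temperature, ATP was read by Kinase-Glo Plus luminescence end-point.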
# Tb PFK block: blocks T. brucei phosphofructokinase. hit rate 0.17% among 330,000. O15648. Potency, µM (highest dose often 57.5 µM), inactives show at the highest dose activity, negative = inhibition, actives largely listed as inhibitors. T. brucei PFK, ADP-Glo luminescence;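 further: 0% = uninhibited 1x PFK enzyme wells and -100% = no-enzyme wells; nearly all actives have a fitted effect of over 60% in size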
#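 Luminescent ADP detection (ADP-Glo, two-step: ATP depletion then ADP-to-ATP conversion for luciferase) reported PFK activity after 45 min room-temperature reaction of 1.25 nM enzyme with 0.5 mM F6P and 0.1 mM ATP at pH 8.0.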
# GLS inh: blocks human kidney-isoform glutaminase activity | hit rate 0.21% among 410,000 | Potency, µM (highest dose often 45.5 µM), for the others: at the top dose activity change, negative = inhibition, most hits filed as inhibitors | GLS enzymatic activity, qHTS titration | O94925 | AID 624170
#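 Assay buffer: 45 mM KH2PO4 pH 8.2, 0.02% Tween-20. hKGA acts on L-glutamine (1 mM solution added); product glutamate is reported by an oxidase/peroxidase Amplex Red coupling, with fluorescence taken at baseline and 30 min.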
# GCN5L2 inh: inhibitors of human GCN5L2 histone acetyltransferase; hit rate 0.21% among 390,000; Q92830; AID 504327; GCN5L2 HAT assay, ThioGlo1 CoA-SH fluorescence; Potency, µM (doses to about 58.9 µM), for the others: top-dose activity change, negative = inhibition, usual class: inhibitors
#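 qHTS, 1536-well. 20nM enzyme, pH 7.5 HEPES/EDTA/Tween-20 buffer; 15 min compound preinc., RT. Start: 75uM H3(1-25), 70uM AcCoA, 50uM ThioGlo1. Read Ex340/Em540 at t=0 (autofluorescence flag) and t=20 min.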
# * = called active by the depositor; i = inactive; ? = inconclusive; · = no result given; ! = a repeat was not active; [ ] = another dose, or the depositor's remark. The call rests on the fitted dose curve; in most records, active means well fitted curve in the direction sought with a large enough effect; inconclusive means small, poorly fitted or top-dose-only effect, or another doubt; inactive means no such curve, though single readings can be large; an effect the other way counts as inactive or inconclusive. Unless noted, on the % scale 0 is the no-effect control and ±100 the full control effect; potency means the concentration at half of the fitted maximal effect.
SMILES,USP2a block,Tb PGK inh,Tb PFK block,GLS inh,GCN5L2 inh
O=C(OCCN1CCOCC1)c1ccccc1,1.9%,-2.2%,3.4%,1.1%,-2.0%
CCCCc1cc(=O)oc2cc(C)cc(OCC(=O)N[C@@H](CSCc3ccccc3)C(=O)O)c12,2.9%,-2.4%,1.4%,11.7%,1.78µM*
Cc1c([N+](=O)[O-])cc(N2C(=O)C=CC2=O)cc1[N+](=O)[O-],·,-8.0%,·,-19.1%,·
COc1cc(O)c(C(C)=O)c(CC(=O)O)c1,-6.1%,15.8µM*,-3.1%,10µM*,-11.4%
O=C(CSc1nnnn1-c1ccc(F)cc1)c1ccc(O)c(O)c1,5.62µM*,-12.6%,-3.5%,0.0%,-6.1%
CC1=C(/C=C/C(C)=C/C=C/C(C)=C/C(=O)O)C(C)(C)CCC1,-0.2%,-7.7%,0.0%,-3.9%,31.6µM*!
O=S(=O)(NCc1cccs1)c1cccc2cccnc12,0.5%,-5.6%,1.2%,3.9%,3.98µM*
CCOC(=O)c1c(NC(=O)c2nc(S(C)(=O)=O)ncc2Cl)sc(C(C)=O)c1C,·,1.2%,·,5.1%,-2.6%
CCOc1cc(CNc2ccc(N3CCOCC3)cc2)cc(Br)c1OCC,0.4%,1.2%,?,12.6µM*,-10.7%
CCOC(=O)c1c(NC(=O)C(C)Sc2cn(CCNC(=O)c3c(F)cccc3F)c3ccccc23)sc2c1CCC2 (stereo not drawn),·,-6.0%,·,9.4%,-1.5%
COc1cc(OC)cc(C(=O)NCc2ccc3c(c2)CCN3C(=O)c2ccccc2)c1,·,3.2%,·,-17.3%,-7.1%
O=S(=O)(c1ccc(NC(=S)N2CCOCC2)cc1)N1CCCCC1,·,-3.6%,·,0.2%,·
CC12CCC(C[N+](C)(CCC[N+](C)(C)C)C1)C2(C)C (stereo not drawn),·,·,·,0.4%,22.4µM*
C#CC1(OC(C)=O)CCC2C3CCC4=CC(OC(C)=O)CCC4C3CCC21C (stereo not drawn),·,·,·,-5.0%,·
Cc1ccc(C)c(N2CCN(C(=O)C3CCCN(S(=O)(=O)c4ccc5c(c4)oc(=O)n5C)C3)CC2)c1 (stereo not drawn),·,-5.8%,·,1.6%,3.8%
CC(=O)c1c(C(C)=O)c(C)n(-c2ccc(C(=O)O)cc2)c1C,4.4%,-0.6%,0.9%,-0.9%,-0.7%
Oc1ccccc1C1Nc2cccc3cccc(c23)N1,0.0%,-7.9%,-2.0%,8.2%,-2.7%
CC(=O)c1cnc2c(-c3ccc(Cl)cc3)cnn2c1C,-0.5%,0.8%,1.7%,10.1%,-7.7%
CCCC(=O)O[C@]1(C(=O)COC(=O)CC)[C@@H](C)C[C@H]2[C@@H]3CCC4=CC(=O)C=C[C@@]4(C)[C@@]3(F)[C@H](O)C[C@@]21C,·,·,·,-20.4%,·
O=C(NCc1ccccc1)C(=O)NCC(c1ccc2c(c1)OCO2)N1CCOCC1 (stereo not drawn),·,4.7%,·,0.2%,2.2%
Cc1ccc(-c2cc(C(=O)N3CCN(c4ccc(F)cc4)CC3)c3ccccc3n2)o1,2.0%,-3.5%,6.4%[0.46 µM],-9.5%,-6.1%
CN1CCc2c(sc3c2C(=O)NC(c2ccc(C(C)(C)C)cc2)N3)C1 (stereo not drawn),·,-8.2%,·,15.8µM*,-4.8%
CCCCCCCCCCCCCCCC(=O)N[C@@H](COP(=O)(O)O)C(=O)O,·,·,·,·,1.58µM*
CCOc1cc(N2CCOCC2)c(OCC)cc1NC(=O)c1cccc(N(C)C)c1,2.9%,4.7%,-1.7%,1.2%,-5.8%
CC(=O)c1ccc(/C=C/c2nc3ccccc3n2C)o1,2.1%,-9.3%,-22.8%,-0.7%,11.2µM*
SMILES,USP2a block,Tb PGK inh,Tb PFK block,GLS inh,GCN5L2 inh
O=C1C=CC(=O)c2c(O)c(Cl)c(Cl)c(O)c21,·,·,·,·,20µM*
Cc1ccc(C(=O)NCC(c2ccc3c(c2)OCO3)N2CCN(c3ccc(F)cc3)CC2)cc1 (stereo not drawn),·,i,·,7.6%,-0.1%
C[C@H]1NCc2cc(-c3ccc4c(=O)c(C(=O)O)cn(C5CC5)c4c3OC(F)F)ccc21,·,·,·,12.6µM*,·
O=C(O)C1Nc2c(Cl)cc(Cl)cc2C2C=CCC12 (stereo not drawn),-2.5%,25.1µM*,?,7.94µM*,3.55µM*
COc1ccc(-c2cc3ccc(O)cc3oc2=O)cc1,3.2%,-8.5%,1.3%,11.2%,31.6µM*
O=C(CNC(=O)c1cccs1)NCC(=O)OCc1ccccc1Cl,0.7%,-6.1%,-2.9%,-4.0%,3.16µM*
Cc1ccc(O)c(Nc2c3ccccc3nc3ccccc23)c1,1.5%,4.7%,1.1%,8.91µM*,-3.0%
CC1(C)S[C@@H]2[C@H](NC(=O)[C@H](N)c3ccccc3)C(=O)N2[C@H]1C(=O)O,9.6%,-10.5%,?,10µM*,-9.9%
COc1ccc(CN(CCN(C)C)c2ncccn2)cc1,·,·,·,27.1%,?
Cc1c2c(c(O)c3c(O)cccc13)C(=O)O[C@H]2C1C(N(C)C)C(O)=C(C(N)=O)C(=O)[C@H]1O (stereo partly drawn),·,·,·,·,3.16µM*
COc1cc(O)c(C(C)=O)c(OC)c1,·,-3.8%,·,-2.0%,-8.4%
COC(=O)CCC(=O)OC1(C)C(=O)C2=COC(c3ccc(OC)cc3)=CC2=C(Br)C1=O (stereo not drawn),7.2%,15.8µM*,-2.1%,?,-4.8%
O=C(O)c1ccc2nc(-c3ccccc3)sc2c1,0.0%,-12.3%,3.2%,14.5%,-1.3%
COc1ccc(OC)c(N=c2ssnc2Cl)c1,1.6%,1.3%,?,39.0%,28.2µM*
Cc1c(/C=C2\NC(=O)NC2=O)c2ccccc2n1C,0.1%,i,0.1%,12.6µM*,-19.2%
CSc1ccccc1C(=O)Nc1ccccc1C(=O)NC(C)C,0.7%,6.5%,-0.3%,31.6µM*,18.9%
CCCC(=O)Nc1ccc(NC(=O)c2ccccc2OC)cn1,-2.2%,-5.8%,-2.3%,4.7%,2.24µM*
CCCCOCc1cc(CN2CCN(c3cccc(Cl)c3)CC2)c(O)c2ncccc12,·,·,·,-14.8%,20µM*
Cc1ccccc1-c1cn(-c2ccccc2)c(=S)[nH]1,-0.3%,0.5%,-0.3%,11.2µM*,-2.4%
COc1ccccc1CNC(=O)c1ccc2c(c1)sc1nc(-c3ccc(F)cc3)cn12,·,-3.4%,·,-14.1%,-3.6%
CC/C=C(\C(=O)N[C@H]1C(=O)N2C(C(=O)OCOC(=O)C(C)(C)C)=C(COC(N)=O)CS[C@H]12)c1csc(N)n1,·,·,·,13.3%,·
O=C(Nc1nnc(S(=O)(=O)N2CCCCC2)s1)c1ccc(Cl)cc1,-0.7%,-6.4%,-3.1%,0.9%,11.2µM*!
CCCCCCCCCCCCCCCCCCNC(=O)OC1CCN(C(=O)OC[C@H](COC(=O)N(Cc2cccc[n+]2CC)C(=O)c2ccccc2OC)OC)CC1,·,·,·,-15.3%,·

# High-throughput results (PubChem BioAssay)
